Screening data (PubChem BioAssay)
WRN inhibitor: blocks human WRN helicase; Q14191; WRN helicase unwinding, fluorescent forked duplex, kinetic; Potency, µM (top dose mostly 114 µM), for inactives: top-dose activity change, negative = inhibition, usual class: inhibitors; 360,000 tested, 0.46% active; further: potency means the concentration at half of the fitted maximal effect; nearly all actives have a fitted effect of over 55% in size
Target sequence (Q14191 whole entry, looked up): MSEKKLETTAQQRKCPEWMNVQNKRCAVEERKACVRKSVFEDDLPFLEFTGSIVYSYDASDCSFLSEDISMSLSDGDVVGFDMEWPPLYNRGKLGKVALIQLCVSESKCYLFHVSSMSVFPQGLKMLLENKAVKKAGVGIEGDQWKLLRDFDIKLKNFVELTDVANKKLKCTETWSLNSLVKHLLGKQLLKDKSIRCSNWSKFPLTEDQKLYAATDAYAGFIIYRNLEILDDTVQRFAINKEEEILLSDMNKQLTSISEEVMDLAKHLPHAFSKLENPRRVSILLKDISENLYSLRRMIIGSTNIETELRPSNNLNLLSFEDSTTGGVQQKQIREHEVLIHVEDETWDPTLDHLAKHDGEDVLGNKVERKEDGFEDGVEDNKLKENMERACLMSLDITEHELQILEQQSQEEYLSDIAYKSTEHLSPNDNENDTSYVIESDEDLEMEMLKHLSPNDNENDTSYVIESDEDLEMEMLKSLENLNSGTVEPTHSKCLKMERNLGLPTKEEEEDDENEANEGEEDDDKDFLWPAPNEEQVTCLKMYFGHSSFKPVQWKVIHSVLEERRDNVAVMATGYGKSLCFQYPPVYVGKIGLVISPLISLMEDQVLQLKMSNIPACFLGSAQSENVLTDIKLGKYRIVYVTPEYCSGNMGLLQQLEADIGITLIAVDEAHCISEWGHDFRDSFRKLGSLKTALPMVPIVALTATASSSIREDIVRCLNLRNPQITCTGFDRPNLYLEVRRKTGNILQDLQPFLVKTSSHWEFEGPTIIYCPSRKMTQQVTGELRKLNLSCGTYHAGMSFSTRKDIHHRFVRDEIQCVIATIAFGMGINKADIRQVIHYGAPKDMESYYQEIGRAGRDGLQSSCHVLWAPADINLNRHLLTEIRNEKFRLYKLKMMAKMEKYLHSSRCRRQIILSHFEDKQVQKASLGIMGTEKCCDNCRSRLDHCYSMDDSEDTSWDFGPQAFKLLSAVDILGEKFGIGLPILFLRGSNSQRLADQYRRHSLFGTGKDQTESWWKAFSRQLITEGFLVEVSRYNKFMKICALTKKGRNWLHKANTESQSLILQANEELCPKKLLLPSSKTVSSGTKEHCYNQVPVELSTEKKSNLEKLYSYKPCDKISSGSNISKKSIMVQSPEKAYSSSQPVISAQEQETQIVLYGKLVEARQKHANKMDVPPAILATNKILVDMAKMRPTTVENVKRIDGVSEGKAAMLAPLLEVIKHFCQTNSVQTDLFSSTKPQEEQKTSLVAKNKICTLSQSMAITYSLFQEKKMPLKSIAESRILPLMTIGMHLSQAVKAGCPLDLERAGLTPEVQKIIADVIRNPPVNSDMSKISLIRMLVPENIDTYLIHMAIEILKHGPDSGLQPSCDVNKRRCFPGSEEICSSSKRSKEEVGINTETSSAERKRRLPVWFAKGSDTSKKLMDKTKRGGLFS
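WRN at 20 nM final preincubated with compound 15 min at room temperature; reaction started with 100 nM fluorophore/quencher forked duplex oligonucleotide and 2 mM ATP final. Unwinding followed kinetically by red fluorescence (ex 525, em 598 nm).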
PLK1 PBD block: blocks phosphopeptide binding to human PLK1 polo-box domain; Potency, µM, without a hit: max response, negative = inhibition, hits mostly inhibitors; Plk1 PBD binding of FITC phosphopeptide, fluorescence polarization; 360,000 tested, 2.8% active; P53350; further: potency means the concentration at half of the fitted maximal effect; series mostly up to about 57 µM; nearly all actives have a fitted effect of over 65% in size
USP1 inh: blocks the human USP1/UAF1 deubiquitinase complex. O94782. Potency, µM (series often up to 57.1 µM), for inactives: at the highest dose activity change, negative = inhibition, hits mostly inhibitors. 390,000 tested, 0.23% active. recombinant USP1/UAF1, Ub-Rhodamine cleavage fluorescence; further: potency means the concentration at half of the fitted maximal effect; nearly all actives have a fitted effect of over 60% in size
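USP1/UAF1 complex at 1 nM was preincubated with compound for 15 min at room temperature, then Ub-Rho substrate (150nM final) was added. Fluorescence (480/540 nm) was read kinetically, 6 reads every 60 seconds.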
PI5P4Ka inh: inhibitors of human PI5P4K alpha; PI5P4Kalpha enzyme, ADP-Glo luminescence, 60 min; active compounds read low; 330,000 tested, 1.2% active; P48426; max response, %; active means max response of -50% or lower; inconclusive means between -30% and -50%; inactive means -30% or higher; further: value at the top dose of about 77 µM
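Quantitative HTS of the MLSMR library against PI5P4Kalpha with substrate. ATP added last at 5 microM final; room temperature, 60 minutes. Remaining ATP depleted, ADP converted and read as luminescence.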
USP2a inh: inhibitors of human ubiquitin-specific protease USP2a; AID 463254; USP2 core, Ub-CHOP2 coupled fluorogenic reporter, 485/531; O75604; 330,000 tested, 0.01% active; Potency, µM (highest dose often 38.3 µM), inactives show at the top dose activity change, negative = inhibition, usual class: inhibitors;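 further: potency means the concentration at half of the fitted maximal effect; plate controls were DMSO wells for no effect and full inhibition by NEM control for full effect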
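USP2 core (10nM final) preincubated 30min RT with compound in 20mM Tris-HCl pH 8.0, 2mM CaCl2, 2mM beta-mercaptoethanol, 0.05% CHAPS; 25nM Ub-CHOP2 plus 25nM reporter substrate added, fluorescence (Ex485/Em531) read after 60min.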
Starred values were filed as active, the others as inactive; ? = inconclusive; / = not tested or not shown; [ ] = another dose, or the depositor's remark. Only some compounds are listed: those with a hit (about 3.3% of all), similar ones and a draw of the others. Unless noted, the call rests on the fitted dose curve; in most records, active means well fitted curve in the direction sought with a large enough effect; inconclusive means small, poorly fitted or top-dose-only effect, or another doubt; inactive means no such curve, though single readings can be large; an effect the other way counts as inactive or inconclusive. Unless noted, on the % scale 0 is the no-effect control and ±100 the full control effect.

SMILES	WRN inhibitor	PLK1 PBD block	USP1 inh	PI5P4Ka inh	USP2a inh
Cc1ccc2c(c1)sc1nc(=O)ccn12	-14.8%	15µM*	-6.0%	-3.0	-1.3%
COc1cccc(-c2cn3c(n2)sc2cc(C(=O)NCc4ccccc4F)ccc23)c1	/	/	-0.5%	/	/
COc1cc(C(=O)N/C(=C\c2cn(C)c3ccccc23)C(=O)NCCCN2CCOCC2)cc(OC)c1OC	-8.6%	16.8µM*	-1.8%	-4.7	0.9%
COc1ccc(CC(C)CC(=O)NCCc2ccc(OC)c(OC)c2)cc1 (centres undefined)	2.3%	-4.5%	-25.6%	-5.9	-1.1%
Cc1[nH]n(-c2ccccc2)c(=O)c1C(c1ccccc1[N+](=O)[O-])C(C#N)C#N (centres undefined)	-7.1%	29.9µM*	-21.0%	-8.6	0.8%
Cc1[nH][nH]c(=O)c1C(c1ccc(-c2ccc(Cl)c(C(=O)O)c2)o1)c1c(C)[nH][nH]c1=O	?	?	?	-21.7	1.6%
CCc1nnc(SCc2nc(-c3ccccc3Cl)oc2C)c2cc3sc(C)cc3n12	/	/	-13.3%	/	/
CCOCCCNC(=O)C1CCN(c2cc(C)nc3c(-c4ccc(Cl)cc4)c(C)nn23)CC1	/	/	-28.1%	/	/
Brc1cccc(-c2nnn3c2nc(NCc2ccc4c(c2)OCO4)c2ccccc23)c1	/	/	-9.8%	/	/
COC(=O)Nc1sc2c(c1C(=O)N1CCOCC1)CCC(C)C2 (centres undefined)	-7.0%	26.7µM*	-12.2%	/	2.4%
Cc1cc(C(=O)Nc2cccc3c2O[C@@H](CN(C)S(=O)(=O)c2ccccc2)[C@H](C)CN([C@@H](C)CO)C3=O)n(C)n1	5.8%	-3.7%	-22.4%	-1.1	5.3%
Cc1ccccc1/C=N/Nc1nc2ccccc2c(=O)n1O	-12.2%[57.1 µM]	11.9µM*	-15.7%	-14.1	0.3%
COc1ccc(OC)c(/C=C2/Sc3ccccc3C2=O)c1	-34.1%	3.1%	28.2µM*	-7.6	10.2%
CCOC(=O)c1c(C)oc2c1c(C(c1cccnc1)N1CCN(C)CC1)c(O)c1ccccc12 (centres undefined)	/	/	/	/	1.7%
COc1ccc(NC(=O)Cn2c(=O)ccc3cc(S(=O)(=O)N4CCCC4)ccc32)cc1Cl	/	/	-30.9%	/	/
COc1cccc(-c2nnc3sc(-c4ccccn4)nn23)c1	-2.2%	26.7µM*	-2.9%	-20.2	-1.6%
COCCNC(=S)c1ccc(Br)cc1	-1.6%	10.6µM*	-27.0%	-21.5	4.4%
COc1ccccc1NC(=O)c1c(C)cc(C)nc1SCC(=O)Nc1ccc(C)cc1	/	/	-20.8%	/	/
CN(C)c1ccc(/C=C(\C#N)C(=O)c2ccccc2)cc1	?	54.8%	14.1µM*	-4.0	4.6%
COC(=O)c1cn(-c2ccccc2)nc1C(=O)OC	5.2%	-6.4%	-1.7%	/	-1.0%
CO/N=C/c1ccc(Sc2ccccc2)c([N+](=O)[O-])c1	-12.2%	-4.3%	-2.2%	16.5	2.8%
Cc1ccc(-n2c(O)c(C=Nc3ccccc3-c3n[nH]c(=S)[nH]c3=O)c3ccccc3c2=O)cc1C	79.4µM*	29.9µM*	?	-80.6*	-17.1%
COc1ccc(C(=O)Nc2ccccc2C(=O)NC(Cc2c[nH]c3ccccc23)C(=O)O)cc1 (centres undefined)	-5.1%[57.1 µM]	23.8µM*	-7.6%	-12.7	-5.2%
O=C1NN(c2ccccc2)C(=O)/C1=C\c1cccn1-c1ccc(Cl)c([N+](=O)[O-])c1	-10.9%[57.1 µM]	?	-19.4%	-62.6*	2.0%
CCOC(=O)C[n+]1c(C)sc2ccc(OC)cc21	50.1µM*	26.7µM*	-8.0%	-21.6	2.2%
SMILES	WRN inhibitor	PLK1 PBD block	USP1 inh	PI5P4Ka inh	USP2a inh
CCN(CC)CCNc1ncnc2c1[nH]c1ccc(OC)cc12	/	/	/	/	0.7%
Cc1nc(-c2ccc(C)c(N3CCN(C(=O)Nc4cccc(Cl)c4C)CC3)c2)no1	/	/	-14.5%	/	/
CC(=O)N(CCCN1CCOCC1)Cc1ccncc1	-5.6%	29.9µM*	-5.2%	5.4	-0.7%
CCOc1ccc(NC(=O)CC2C(=O)N(c3ccc(Cl)cc3)C(=O)N2Cc2cccs2)cc1 (centres undefined)	/	/	-0.7%	/	/
CCN(Cc1ccccc1)Cc1c(O)ccc2oc(C)c(C(=O)Nc3ccccc3C)c12	/	/	7.9%	/	/
Cc1ccc2c(c1)C(=O)CCN2	-10.3%	-6.8%	13.9%	/	2.7%
CN(C)c1ccc(NC(=O)COC(=O)c2ccc3c(c2)OCO3)cc1	?	-6.9%	-5.5%	-4.9	0.7%
O=C(O)/C=C/c1ccc(OCc2cccc(F)c2)cc1	2.0%	29.9µM*	-16.5%	5.3	5.3%
CC1(C)CC(=O)C2=C(C1)Nc1[nH]c(=S)[nH]c(=O)c1C2c1ccccc1 (centres undefined)	-8.0%	?	-18.8%	-57.1*	0.2%
COc1ccc(-n2c(C)nc3cc(C(=O)NC4CCCC4)ccc32)cc1	/	/	-1.5%	/	/
COc1ccc(-c2cnc3c(NC=O)cc(-c4cc(OC)c(OC)c(OC)c4)cn23)cc1OC	?	-5.7%	/	-8.1	/
CC1CCCCN1C(=O)CSc1nc2ccccc2nc1Cc1ccc(Cl)cc1 (centres undefined)	/	/	-16.1%	/	/
CN(O)/C=N/C(=S)Nc1ccc(Cl)cc1Cl	0.7%	29.9µM*	-19.7%	2.1	6.6%
Cc1nc(C(Cl)(Cl)Cl)nc2[nH]ccc(=O)c12	?	26.7µM*	-12.5%	?	3.6%
O=[N+]([O-])c1ccccc1/C=N/Nc1nc(N2CCCC2)nc(N2CCCC2)n1	-24.9%	-3.9%	-13.4%	8.2	1.3%
CC1=NN(c2ccc(C)cc2)C(=O)/C1=C\C=C\c1ccccc1	-5.9%[11.6 µM]	-28.0%	?	3.6	5.3%
CCOCCCNC(=O)Cn1ncc2c([nH]c3ccccc32)c1=O	/	/	-1.3%	/	/
CC(=O)Nc1ccc(C(=S)NCCCO)cc1	-0.1%	18.9µM*	-16.0%	2.9	5.1%
Cc1cccc(Cn2c(C)c(C)c3cc(C(=O)NCc4ccco4)ccc32)c1	/	/	-14.5%	/	/
COc1ccc(C2NC(=O)C(C#N)=C(S)N2c2ccc(C)cc2)cc1OC (centres undefined)	-0.4%	?	-5.9%	-6.5	-1.3%
COc1cc(CN(C(=O)c2cccc(C)c2)c2ccccn2)cc(OC)c1OC	/	/	-24.6%	/	/
CC(C)CN(C(=O)COC(=O)c1ccc2c(c1)NC(=O)CS2)C1CCS(=O)(=O)C1 (centres undefined)	8.2%	21.2µM*	-17.9%	6.8	0.3%
N#CC1=C(N)N2C(=C(C#N)C1c1cccc(Br)c1)Nc1ccccc12 (centres undefined)	-2.6%	-17.5%	-2.4%	-8.2	0.3%
COc1ccc(OC)c(CNC(=O)c2cc(S(=O)(=O)N3CCC(C)CC3)cn2C)c1	/	/	-8.8%	/	/
